The whole screen tested about 68,000 compounds, of which about 2,700 (4%) showed an effect of 50% or more. For the sample, strong results were picked, then their nearest neighbours and some compounds at random.

The text below walks through data of ChEMBL document CHEMBL4513216, “Probing the Open Global Health Chemical Diversity Library for Multistage-Active Starting Points for Next-Generation Antimalarials” (ACS Infect Dis, 2020).

This assay deals with Plasmodium berghei. Description: Screen against P. berghei liver stage (PbLuc), transformed with Luciferase, at 2uM. Type of assay: functional, HepG2. The following applies: tested at 2 uM.
For the molecule `O=C(C[S+]([O-])Cc1cccc(F)c1)NC1CCCC1` (centres undefined), the INHIBITION is 27.67%.

Take `CCC1CN(c2nnc(C)c(C)c2C#N)CCO1` (centres undefined): the INHIBITION was determined as 11.18%.

Take `O=C(NCCc1ccncc1)[C@H]1C[C@@H]2CCN(c3nncs3)C[C@H]2O1`: the INHIBITION stood at 62.15%.

As to `CCc1cnc(CNC(=O)NCCCO)s1`, the INHIBITION stood at 52.85%.

For `CC(C)N1CCC(N(C)c2ccnc(N(C)C)n2)CC1`, the INHIBITION turned out to be 69.67%.

As for `CN(Cc1ccccc1)CC1(O)CCCN(CC(C)(C)C)C1=O` (centres undefined), the INHIBITION worked out at 16.64%.

For the molecule `CC(C)c1cnc(CN(C)C2CCN(CCCc3cnn(C)c3)C2)o1` (centres undefined), the INHIBITION came out at 59.23%.

With `CCOc1ccccc1OC1CCN(C(=O)c2cnsn2)CC1`, the INHIBITION stood at 14.06%.

For the molecule `COC(=O)c1cccn1C1CCN(C(=O)c2c(C)noc2C)CC1`, the INHIBITION worked out at 39.92%.

For `O=C1N(c2cccnc2)CCC12CCCN(Cc1ccoc1)C2` (centres undefined), the INHIBITION turned out to be 16.39%.

For the molecule `CCCc1n[nH]c(C2CN(C(=O)c3ccc[nH]3)CCO2)n1` (centres undefined), the INHIBITION is listed as -70.51%.

On to `O=C(N[C@@H]1CN(Cc2ccccc2)C[C@@H]2CCCO[C@@H]21)C1CC1`, for which the INHIBITION amounted to 50.9%.

`Cn1nc(Cn2cccn2)c2c1CN(Cc1ccoc1)C2`: the INHIBITION is 15.34%.

As for `Nc1ccc(C(=O)N2CCC(Oc3cccc(C(F)(F)F)c3)CC2)cn1`, the INHIBITION was 17.2%.

On to `CCc1nc(CN(C)C2CCN(CCNS(=O)(=O)CC)C2)no1` (centres undefined), for which the INHIBITION was 20.71%.

In the case of `CN1C[C@H](O)C[C@H]1c1nc(-c2ccc3c(c2)OCO3)no1`, the INHIBITION was determined as 45.22%.

Regarding `CN1CCc2nc(N(C)C)nc(N3CCC(O)CC3)c2C1`, the INHIBITION is listed as 21.24%.

For `CN(CCc1ccccn1)C(=O)c1cnn(-c2ccccc2F)c1N`, the INHIBITION was 4%.

Take `CN1CCCC[C@@H]2[C@H]1[C@@H](c1ccccc1)CCN2C(=O)c1cccnc1`: the INHIBITION is listed as 51.57%.

Consider `CN1CC2(CCN(C(=O)c3ccc4nonc4c3)CC2)CC1=O`, for which the INHIBITION was 10.02%.

Regarding `COCCNC(=O)Nc1ccc(-c2nc(C(C)C)no2)cc1`, the INHIBITION is listed as 58.53%.

Consider `Cc1cc(C(=O)N2CCCC2)ccc1NCc1nc(CC(C)C)no1`, for which the INHIBITION came out at 58.05%.

For the molecule `CN(Cc1cccnc1)C1CCCN(Cc2noc(C3CC3)n2)C1` (centres undefined), the INHIBITION worked out at 42.12%.

Consider `COCCCN1C(=O)CC(N2CCN(c3ccc(F)cc3)CC2)C1=O` (centres undefined), for which the INHIBITION is reported as 1.37%.

As to `Cc1n[nH]cc1CNC1CCN(c2cccc(C(F)(F)F)c2)CC1`, the INHIBITION was 78.72%.

Turning to `Cn1cc(C(=O)N2CCN(Cc3cscn3)CC2)ccc1=O`, the INHIBITION was -15.08%.

Take `COCCN1CCC2(CC1)CN(C(=O)Cc1cccnc1)CCO2`: the INHIBITION is 35.89%.

`CC1=Nc2c(c(=O)[nH]n2C(C)C)C(c2ccsc2)S1` (centres undefined): the INHIBITION is given as 14.2%.

Turning to `O=C(NCc1ncc(-c2ccccc2)o1)NC1CCC(O)CC1` (centres undefined), the INHIBITION is recorded as 13.58%.

In the case of `O=C(NCc1nn(-c2ccccc2)c2c1CCC2)NC1CCC(O)CC1` (centres undefined), the INHIBITION is reported as -43.23%.

For `Cc1cc(C)n(CC(=O)N2C[C@H]3CC[C@@H](C2)N(CC2CCC2)C3)c(=O)n1`, the INHIBITION amounted to 41.07%.

Regarding `CO[C@H]1CCN(Cc2ccccn2)[C@@H]2CN(Cc3ccco3)C[C@H]12`, the INHIBITION is listed as 23.7%.

In the case of `O=C(Nc1ccc(N2CCCCC2)nc1)N1CCc2sccc2C1`, the INHIBITION was found to be -4.09%.

As for `CC(C)(C)c1nc(CN2CCCC(Cn3cncn3)C2)no1` (centres undefined), the INHIBITION was -64.16%.

In the case of `COc1ccc(CNC(=O)NC2CCC(O)CC2)c(C(F)(F)F)c1` (centres undefined), the INHIBITION was 24.83%.

Take `Cc1ccccc1C(=O)NCCCN1CCc2ccccc2C1`: the INHIBITION is listed as -13.46%.

As for `CC1(C)CNC(=O)c2nc(C3CCCN(C(=O)C4CC4)C3)[nH]c2C1` (centres undefined), the INHIBITION is on record as 73.68%.

For the molecule `CN(C)c1ccc(C(=O)NCCCNc2ccc(C(F)(F)F)cn2)cc1`, the INHIBITION is recorded as 25.74%.

On to `CNS(=O)(=O)Cc1ccc(CNC(=O)c2cccc(C)n2)cc1`, for which the INHIBITION was determined as 65.77%.

As for `Cc1noc(C)c1CNC(=O)N1CCN(CC2CC2)CC1`, the INHIBITION was -20.36%.

Regarding `CC(C)OCC(=O)N1CCCN(Cc2ccc(C#N)cc2)CC1`, the INHIBITION is on record as 2.08%.

Turning to `O=C(c1ccnc(-n2cnnc2)c1)N1CCCC2(CCNC2)C1` (centres undefined), the INHIBITION is reported as 7.67%.

Turning to `CC(C)(C)c1nc(CN2CCN(C(=O)c3cnccn3)CC2)cs1`, the INHIBITION is on record as 8.5%.

As to `CCNC(=O)N1CCc2ccc(NC(=O)C(C)c3ccsc3)cc21` (centres undefined), the INHIBITION is -44.17%.

In the case of `O=C1CC(c2ccncc2)c2c(sc3c2CCCC3)N1` (centres undefined), the INHIBITION stood at -5.89%.

For `O=C(O)c1ccc2ccc(N3CCN(CC4CC4)CC3)n2c1`, the INHIBITION was 57.95%.

Turning to `CN1CCCC(N2CCN(c3nc4ccccn4c3C#N)CC2)C1` (centres undefined), the INHIBITION is 38.1%.

With `CNC(=O)c1cccc(CNC(C)c2ccc(F)cc2N(C)C)c1` (centres undefined), the INHIBITION is given as 55.25%.

With `c1cnc(-c2cnc(N3CCSCC3)nc2C2CC2)cn1`, the INHIBITION was found to be -109.23%.

On to `CN(Cc1ccccc1)CC(O)Cn1cnc2ccc(Br)cc2c1=O` (centres undefined), for which the INHIBITION came to -12.19%.

In the case of `Cc1cc(CN2CCC(CNS(=O)(=O)c3ccc(Br)s3)CC2)c(C)o1`, the INHIBITION is given as 23.96%.

In the case of `CC(C)C(=O)NCCNC(=O)C12CCC(=O)N1c1cc(Cl)ccc1S2` (centres undefined), the INHIBITION is given as 79.21%.

`CCC(C)(CNC(=O)Nc1nccs1)N1CCOCC1` (centres undefined): the INHIBITION was 21.24%.

With `CC(C)N1[C@H](CN2CCCC2)C[C@@H]2CN(Cc3ccoc3)CC[C@@H]21`, the INHIBITION is 1.92%.

Turning to `CC(C)(CNC1CCCN(Cc2ccccc2F)C1)CN1CCOCC1` (centres undefined), the INHIBITION worked out at 18.22%.

On to `COCC(O)CN(C)c1ccnc2ccc(Cl)cc12` (centres undefined), for which the INHIBITION was -33.34%.

Take `COCCN1CC[C@]2(CN(C(=O)c3ccc[nH]3)C[C@H]2C)C1=O`: the INHIBITION came to 16.21%.

As to `CCc1ccc(C(=O)N2CCN(CC(O)CC)CC2)o1` (centres undefined), the INHIBITION is 5.59%.

With `CCn1cnnc1CNC(=O)N1CCC(C(=O)NC)CC1`, the INHIBITION worked out at -29.11%.

`Cc1nn(-c2ccccc2)cc1C(=O)N1CCCN2CCCC2C1` (centres undefined): the INHIBITION was 20.11%.

`Cc1nc(C)n(C2CCCN(C(=O)c3csc(C)n3)C2)n1` (centres undefined): the INHIBITION is -47.87%.

On to `COCCNS(=O)(=O)c1ccc(Cl)c(C(=O)N(C)Cc2sccc2C)c1`, for which the INHIBITION amounted to 64.37%.

With `CC(CNC(=O)CCCc1ccccn1)c1ccsc1` (centres undefined), the INHIBITION worked out at 18.85%.

For `Cc1cnc(N2CCOC(C(=O)NCc3ccccc3)C2)s1` (centres undefined), the INHIBITION turned out to be 10.03%.

Turning to `CCCn1nccc1C(=O)Nc1nc(C)c(C)s1`, the INHIBITION is recorded as -44.44%.

As to `CC(=O)NCC(=O)N1Cc2cc(C#N)ccc2C1c1cnco1` (centres undefined), the INHIBITION stood at -9.91%.

On to `CNC(=O)CC1CCN(C(=O)NCC2(c3ccccc3F)CC2)CC1`, for which the INHIBITION was -23.23%.

As for `CC1COCCN1C(=O)COc1ccc(Oc2ccccn2)cc1` (centres undefined), the INHIBITION was 41.88%.

`NC(=O)c1cccc(CN2CCc3c(ncn3C3CC3)C2)c1`: the INHIBITION was 11.95%.
